Vaccinia mCherry: qHTS for Stage-Specific Inhibitors of Vaccinia Orthopoxvirus: mCherry Reporter Primary qHTS; Vaccinia virus mCherry reporter infection, fluorescence; Potency, µM (titrated, usually from 36.5 µM), actives largely listed as inhibitors; actives 0.63% (n = 310,000); AID 720579, 2013; calls by dose curve; tested in A549 cells; also: nearly all actives have a fitted effect of over 35% in size
FMDV inh: High Throughput Screening for Foot and Mouth Disease Virus Antivirals. FMDV antiviral cell-based qHTS. AID 1159524, 2015. Potency, µM (series often up to 57.9 µM), actives largely listed as inhibitors. actives 1.2% (n = 410,000); calls by dose curve; tested in HEK293T cells; also: read-out not given here; nearly all actives have a fitted effect of over 45% in size
HCV inh: qHTS Assay for Inhibitors of Hepatitis C Virus (HCV) | Huh7.5.1 HCVcc-Cre infection, luciferase reporter, 44 h | Potency, µM (titrated, usually from 41.8 µM), most hits filed as inhibitors | actives 3.4% (n = 340,000) | AID 651820, 2012; active = well fitted inhibition curve with a large enough effect; inconclusive = small, poorly fitted or top-dose-only effect, or another doubt; inactive = no such curve, though single readings can be large or run the other way
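Cells (1,000/well) were plated 4 h before compound, then infected with HCVcc-Cre virus (~0.5 moi). After 44 h further culture, infection was read as luciferase luminescence following a 15 min substrate incubation at room temperature.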
HCMV inh: qHTS Assay for inhibitors of the human cytomegalovirus (HCMV). HFF cells, HCMV-luciferase reporter, 72 h; stronger effect = lower value. activity change, negative = inhibition, % at 57.5 µM. actives 4.5% (n = 410,000); in the data active = activity change below about -60%; inconclusive = no clear call, values can overlap the other calls; inactive = above about -39%
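Human foreskin fibroblasts infected with luciferase-reporter HCMV at MOI 1 PFU/cell, compounds at two doses. Luciferase measured 72 h post infection; normalized to buffer-only basal and Salinomycin (10uM) controls.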
VACV Venus inh: qHTS for Stage-Specific Inhibitors of Vaccinia Orthopoxvirus: Venus Reporter Primary qHTS; actives 0.46% (n = 330,000); Vaccinia virus Venus reporter expression, fluorescence; AID 720580, 2013; Potency, µM (doses to about 36.5 µM), hits mostly inhibitors; calls by dose curve; tested in A549 cells; also: nearly all actives have a fitted effect of over 30% in size
A number is an active result; i = inactive; ? = inconclusive; nt = no result given; [ ] = another dose, or the depositor's remark. In the library only some 7.3% were active in any assay of this set; here they are far more common.

SMILES | Vaccinia mCherry | FMDV inh | HCV inh | HCMV inh | VACV Venus inh
Oc1ccc(C[C@H]2CN([C@@H](Cc3ccc(O)cc3)CN3CCC[C@@H]3CN3C(=S)NC[C@@H]3Cc3ccccc3)C(=S)N2CC2CCCCCC2)cc1 | ? | i | nt | -97.2 | ?
CCc1ccc(OC(C)C(=O)Nc2c(C(=O)c3ccccc3)oc3ccccc23)cc1 (centres undefined) | i | i | nt | i | i
Cc1ccc(OCc2cc(C(=O)NC(C)Cc3cccnc3)no2)cc1C (centres undefined) | nt | i | ? | i | nt
C[C@@H]1CN([C@H](C)CO)C(=O)c2cc(C#CC(C)(C)O)cnc2O[C@@H]1CN(C)C(=O)C1CC1 | i | i | nt | i | i
COc1ccc(C(=O)c2ccccc2)c2c(O)ccc(C(=O)c3ccccc3)c12 | nt | 13µM | 2.5µM | -79 | ?
CNc1oc(Cc2cccc3ccccc23)nc1C#N | i | i | i | i | i
C[C@@H]1CN([C@H](C)CO)C(=O)c2cc(Br)cnc2O[C@H]1CN(C)Cc1ccccc1F | nt | nt | nt | i | nt
O=C(NCc1ccccc1)c1onc(CSc2ccccc2)c1C(=O)NCC1CC1 | i | i | 10µM | i | ?
CC(C)c1ccc(S(=O)(=O)/N=C2/C=C(Sc3ncn[nH]3)C(=O)c3ccccc32)cc1 | 11.2µM | 22.4µM | 2.51µM | nt | ?
COc1nc(-c2ccccc2)cc(-c2ccc(OC)c(OC)c2)n1 | nt | i | 1.78µM | i | nt
CC(C)Oc1ccc(C(=O)Nc2ccc(N3CCN(C(=O)c4ccco4)CC3)cc2)cc1 | i | i | i | i | i
O=C1CC(c2ccc3c(c2)OCO3)C2=C(CCCC2=O)N1 (centres undefined) | nt | i | i | i | i
Cc1ccc(C)c(N2CCN(C(=O)CCS(=O)(=O)c3ccc4c(c3)NC(=O)CO4)CC2)c1 | nt | i | ? | -73 | nt
COc1ccccc1NC(=S)N(CCCN1CCOCC1)Cc1cn(C)c2ccccc12 | i | i | ? | -93.9 | i
CCS(=O)(=O)c1ncc(Cl)c(C(=O)N2CCN(c3cccc(Cl)c3)CC2)n1 | i[7.34 µM] | 14.1µM | nt | -100.6 | i[7.34 µM]
O=C(Nc1ccccc1O)C(c1ccccc1)c1ccccc1 | i | ? | 13µM | ? | i
COc1cc(C=C2CCCC(=Cc3ccc(OCC4CO4)c(OC)c3)C2=O)ccc1OCC1CO1 (centres undefined) | ? | 11µM | nt | -68 | ?
COc1ccc(CC(=O)NNC(=S)Nc2ccccc2)cc1Cl | i | i | i | -69.9 | i
Nc1nc2c(ncn2COC(CO)CO)c(=O)[nH]1 | i | i | i[8.37 µM] | -80.5 | i
Cc1nc(N)c(C#N)c(-c2cccnc2)c1C | i | i | i | -70 | i
O=C(NNC(=O)OCc1ccccc1)OCc1ccccc1 | i | i | i | -99 | i
Cc1ccc(S(=O)(=O)Nc2ccc(O)c(Sc3ncn[nH]3)c2)cc1 | ? | i | i | i | i
COc1ccc(C2C(C(=O)Nc3cc(OC)c(OC)c(OC)c3)c3ccccc3C(=O)N2C)cc1 (centres undefined) | i | i | i | -66 | ?
CC1=NN(c2ccc(C)c(C)c2)C(=O)/C1=C\C=C\c1ccc([N+](=O)[O-])o1 | i | 13µM | 11µM | -88 | i
COc1ccc(-c2oc3cc(O[C@@H]4OC(CO)C(O)C(O)C4O)c(OC)c(O)c3c(=O)c2OC)cc1O (some centres undefined) | i | i | nt | nt | i
SMILES | Vaccinia mCherry | FMDV inh | HCV inh | HCMV inh | VACV Venus inh
CCOc1cc(/C=C/c2nc3ccccc3c(=O)[nH]2)ccc1O | nt | i | i | i | nt
COC(=O)c1cc(NS(=O)(=O)c2ccc3c(c2)OCCO3)ccc1Cl | i | i | nt | i | i
COc1ccc(CNc2ncnc3c2[nH]c2cc(OC)c(OC)cc23)cc1 | i | i | ? | i | i
CC(C)CN(CC(C)C)CC(O)Cn1cc(/C=C/C(=O)c2ccccc2)c2ccccc21 (centres undefined) | i | i | nt | i | i
C=CCCCCCCCCCCCC(O)CC(O)CO (stereo not drawn) (tested in a mixture with another compound) | i | i | nt | nt | i
O=c1c2ccc(Cl)cc2nc(-c2ccc([N+](=O)[O-])cc2)n1O | i | i | i | -97.9 | i
CC1CC(C)CN(C(=O)c2nn(C)c3c2CSc2ccccc2-3)C1 (centres undefined) | i | i | i | i | i
COc1ccc(C(=O)/C=C/c2cn(CC(O)CN3CCOCC3)c3ccccc23)cc1 (centres undefined) | i | ? | ? | nt | i
CCOc1ccc(-n2c(SCc3ccc(C(=O)OC)o3)nc3c([nH]c4ccccc43)c2=O)cc1 | i | i | nt | i | i
COc1ccc(COCC(O)CN2CCN(S(=O)(=O)c3c(F)cccc3F)CC2)cc1OC (centres undefined) | i | i | 35.5µM | i | i
CCC(C(=O)Nc1cc(OC)c(NC(=O)c2ccccc2)cc1OC)c1ccccc1 (centres undefined) | i | i | 11.2µM | i | i
CCOC(=O)C1=C(C(=O)OCC)C2N(Cc3ccc(C#N)cc3)c3ccccc3[C@@]23C[C@@H](C(=O)OC)N(S(=O)(=O)c2ccc(OC)cc2)C3=N1 (some centres undefined) | nt | nt | nt | i | nt
COc1cc(C2c3cc4c(cc3C3OC(=O)C2C3CO)OCO4)cc(OC)c1OC (centres undefined) | i | i | nt | -76 | ?
CC(C)C(=O)Nc1ccc(/C=C2\C=Cc3ccccc32)cc1 | i | nt | nt | nt | i
CCCN(C(=O)Cn1ncc2c(=O)oc3ccccc3c21)c1cccc(C)c1 | i | i | i | i | i
O=[N+]([O-])c1ccc(S(=O)(=O)N2CCN=C2SCc2cccnc2)cc1 | ? | i | i | -73 | ?
Cc1ccc(S(=O)(=O)Nc2ccc3c(c2)OCCO3)cc1C | i | i | i | ? | i
COc1ccc(OC)c2sc(N3CCc4ccccc4C3)nc12 | i | i | ? | -76 | i
FC(F)(F)c1ccc(/C=N/NC(=S)NC2CCCCC2)cc1 | i | i | i | i | i
O=C(N/N=C/c1ccc2c(c1)OCO2)c1ccc2c(c1)OCCO2 | ? | i | i | i | i
C#CCSc1nsc(SCC#C)c1C#N | i | nt | 11µM | i | i
CCOCCn1c(=NC(=O)c2cc(Cl)sc2Cl)sc2cc(S(N)(=O)=O)ccc21 | nt | nt | i | nt | nt
CCc1cccc(NC(=O)C2CCN(S(=O)(=O)c3cccc(-c4noc(C)n4)c3)CC2)c1 | i | i | nt | -61.0 | i
CCOC(=O)CNC(=O)C1c2ccccc2C(=O)N(c2ccc(OC)cc2)C1c1ccc(OC)cc1 (centres undefined) | nt | i | i | i | nt
CCNC(=S)NNC(=O)c1cc(-c2ccc(OC)cc2)nc2ccccc12 | i | 11µM | i | i | i
Cn1ncc(Cl)c1C(=O)N1CCN(C23CC4CC(CC(C4)C2)C3)CC1 | i | i | i | -77 | i
Cc1ccc(N(CCC(=O)N2CCOCC2)S(=O)(=O)c2ccccc2)cc1 | i | i | i | i | i
CCc1ccc(/C=C2\SC(=S)N(CCC(=O)NCCCN3CCOCC3)C2=O)cc1 | i | i | i | -74 | i
CCc1nc(N)c(C#N)c(-c2cccnc2)c1C | nt | i | i | i | nt
O=C(NCc1ccncc1)[C@@H]1CCCN1C(=O)[C@@H]1CCCN1C(=O)c1ccccc1 | i | i | nt | i | i
